Results on 106 compounds are retold here after ChEMBL document CHEMBL4513216, “Probing the Open Global Health Chemical Diversity Library for Multistage-Active Starting Points for Next-Generation Antimalarials” (ACS Infect Dis, 2020).

Screen size: about 68,000 compounds; about 2,700 (4%) showed an effect of 50% or more. Only a selection was taken, and strong results are over-represented in it overall.

The test system of this experiment is Plasmodium berghei. The experiment can be described thus: Screen against P. berghei liver stage (PbLuc), transformed with Luciferase, at 2uM. The format is functional, HepG2. The note with it: tested at 2 uM.
Consider `CCc1nn(C)c(Cl)c1CN(CCOC)Cc1cnn(C)c1`, for which the INHIBITION is given as -0.41%.
As for `CCN(Cc1nc2c(cnn2C)c(=O)[nH]1)Cc1ccco1`, the INHIBITION is 53.98%.
Under `O=C([C@@H]1Cc2[nH]cnc2CN1C(=O)NC1CCCCC1)N1CCCC1` stands 17.77%; under `CCOc1ccccc1C(=O)NC(CC(=O)O)c1cccs1` (stereo unspecified), -23.34%; under `O=C(NCCc1ccncc1)c1ccc(S(=O)(=O)NC2CCC2)cc1`, 28.85%.
In the case of `CCOC(=O)[C@]12CCCN(Cc3cccs3)C[C@H]1CN(C(C)C)C2`, the INHIBITION amounted to -10.41%.
Regarding `CN(C)C(=O)CN1CCC2(CCN(C(=O)N(C)C)CC2)C1=O`, the INHIBITION was 54.01%.
For `Fc1cccnc1O[C@H]1CN(Cc2ccoc2)[C@@H]2CCCO[C@H]12`, the INHIBITION is reported as -0.18%.
With `CC(C)CNC(=O)CNC(=O)c1nc(Cc2c(Cl)cccc2Cl)no1`, the INHIBITION was -2.09%.
Consider `CCOCC(=O)N1C[C@@H](NC(C)=O)[C@H](c2ccc(OC)cc2)C1`, for which the INHIBITION worked out at 20.15%.
`Cc1c[nH]cc1C(=O)N1CCN(CCc2cccs2)CC1`: the INHIBITION is recorded as -14.3%.
In the case of `Cc1ccc(S(=O)(=O)Nc2ccc(-n3cccc3C(=O)O)c(C)c2)s1` it was -1.14%; in that of `COCC1Cn2nnc(-c3cnn(C)c3)c2CN1Cc1ccco1` (stereo unspecified), 14.97%; in that of `CCS(=O)(=O)N1CCC2(CN(Cc3ccc(C)o3)C2)C1`, 54.23%.
Under `CCOC(C)c1noc(CN(C)C(=O)C2C(C)(C)C2(C)C)n1` (stereo unspecified) stands 20.14%.
Turning to `CSCC(C)(O)CNS(=O)(=O)c1cccc(C)c1` (stereo unspecified), the INHIBITION is on record as 9.27%.
`CC(=O)NCCNC(=O)NCCCc1cccc(F)c1`: the INHIBITION was 31.55%.
`Nc1cc2c(nn1)CCN(C(=O)c1cccc3c1OCO3)C2`: the INHIBITION is listed as 4.55%.
With `O=C(CCc1nc(C2CC2)no1)c1ccccc1`, the INHIBITION was 53.65%.
On to `CNC(=O)[C@@H]1COC[C@H]2CN(C(=O)c3ccc(OC)cc3)C[C@H]21`, for which the INHIBITION worked out at 51.36%.
As to `CC(C)N(C)Cc1cn2c(n1)CN(C(=O)Cc1ccccc1)CC2`, the INHIBITION is -47.56%.
In the case of `COCC(=O)N1CCC2(CC1)C(=O)N(Cc1cccnc1)CCN2C` it was 33.3%; in that of `CSCC(=O)N1CCOC(c2nc(C(C)(C)C)n[nH]2)C1` (stereo unspecified), -17.77%; in that of `COc1ccc(CNCc2cn(C)nc2C)cc1`, 51.32%.
Turning to `O=C(CCN1CCOCC1)Nc1cccc(CNCc2ccsc2)c1`, the INHIBITION is recorded as 3.54%.
Consider `CCNC(=O)C1CCN(c2nc(-c3ccco3)nc3c2CCNCC3)C1` (stereo unspecified), for which the INHIBITION is 40.47%.
Consider `CN(C)C(=O)CN1CCOCC2(CCN(CC3CCOC3)CC2)C1` (stereo unspecified), for which the INHIBITION was 82.53%.
Under `COc1ccnc(N2CCN(C(=O)c3csnn3)CC2)n1` stands 36.66%; under `Cc1ccccc1C1CCCN1Cc1nc2c(cnn2C)c(=O)[nH]1` (stereo unspecified), -29.69%.
As to `Cc1cc(C)c(CNC(=O)Cc2ccc3c(c2)CCCC3)c(=O)[nH]1`, the INHIBITION came out at 4.18%.
Regarding `CC(=O)c1c(F)cccc1NCC(O)C(C)(C)C` (stereo unspecified), the INHIBITION was determined as 53.44%.
`Cn1cc(Br)c(=O)c(NS(=O)(=O)c2ccc(F)cc2)c1`: the INHIBITION turned out to be 55.04%.
With `Cc1cccc(NC(=O)c2ccc(-n3cncn3)nn2)n1`, the INHIBITION came out at 55.73%.
Consider `COC(=O)c1ccc(CN2CCC(c3n[nH]c(C)n3)CC2)s1`, for which the INHIBITION was -54.89%.
In the case of `OCCN(Cc1ccccc1)Cc1nc(-c2ccc3c(c2)OCO3)no1`, the INHIBITION is recorded as -48.83%.
Regarding `O=S(=O)(c1cccc(F)c1)N1C[C@H]2CC[C@@H](C1)N(Cc1ccccc1)C2`, the INHIBITION is given as -13.58%.
`O=S(=O)(NC1=NCN(CCc2cccs2)CN1)c1ccc(F)cc1`: the INHIBITION is 36.15%.
For `Cn1ccnc1CN1CC[C@@H](NS(C)(=O)=O)[C@@H]1Cc1cccnc1`, the INHIBITION is reported as -29.46%.
As for `CNc1cc(C2CCCN2Cc2ccc(OCC(=O)O)cc2)ccn1` (stereo unspecified), the INHIBITION is 29.06%.
Turning to `Cc1cn2nc(N3CCCC3CC(C)(C)C)sc2n1` (stereo unspecified), the INHIBITION is 29.11%.
With `CN(Cc1cn2c(n1)CN(Cc1ccc(F)cc1)CC2)Cc1ccco1`, the INHIBITION is given as 9.98%.
Under `CNC(=O)c1cccc(NC(=O)NCc2ccccc2)c1C` stands -7.16%; under `CN1[C@@H]2CC[C@H]1CN(C(=O)CCc1csc(N)n1)CC2`, 41.86%.
On to `CC(C)NC(=O)c1cc(-c2ccc(S(C)(=O)=O)cc2)c2cnn(C)c2n1`, for which the INHIBITION is 10.93%.
On to `COCC(=O)N1CCN(S(=O)(=O)c2cccs2)[C@H]2CS(=O)(=O)C[C@H]21`, for which the INHIBITION is recorded as 18.77%.
`O=C(NC1CCN(C2CC2)CC1)c1cc(Cl)ccc1-n1cnnn1`: the INHIBITION is recorded as 19.04%.
Take `CCc1nc(CN(C)C2CCN(CCn3cccn3)C2)no1` (stereo unspecified): the INHIBITION amounted to 51.94%.
Consider `Cc1cnn(CC2CCCCN2CC(=O)Nc2nc(C)cs2)c1` (stereo unspecified), for which the INHIBITION is reported as 67.69%.
Under `CC(=O)c1cccc(OCCCC(=O)N(C)Cc2cnc(C)s2)c1` stands -37.03%.
On to `CCOCC1CN(c2ncc(F)cn2)Cc2cn(CC)nc21` (stereo unspecified), for which the INHIBITION was determined as -10.78%.
As for `Cc1nccn1C1CCCN(C(=O)c2ccc3nnc(C)n3c2)C1` (stereo unspecified), the INHIBITION is listed as 6.12%.
Under `CC(=O)c1c(C)nn(CC(=O)Nc2ccc(F)cc2)c1C` stands -16.43%; under `Cn1cc(C(=O)NCc2cn3c(n2)CN(Cc2ccncc2)CC3)cn1`, 12.38%; under `Cn1cnc2c1CCN(Cc1cccc(C(=O)N3CCCCC3)c1)C2`, 5.91%.
Regarding `Fc1ccc(CN2CCCC(c3nccnc3-n3ccnc3)C2)cc1` (stereo unspecified), the INHIBITION worked out at 50.74%.
Regarding `CCc1nccn1-c1cncc(C2CCCN2Cc2cccnc2)n1` (stereo unspecified), the INHIBITION was determined as 18.91%.
For `Cc1cc(NC(=O)C(C)Cn2cc(Br)cn2)no1` (stereo unspecified), the INHIBITION turned out to be 0.55%.
Take `CCS(=O)(=O)N1CCc2ccc(NC(=O)Nc3ccc(F)cc3F)cc21`: the INHIBITION stood at 36.98%.
Consider `COc1cccc(OC2CN(C(=O)c3ccnc(OC)c3)C2)c1`, for which the INHIBITION is listed as 6.85%.
Take `CC(C)c1nc(O)c2nnn(C[C@H]3CCCN(Cc4cccs4)C3)c2n1`: the INHIBITION is reported as 4.91%.
Consider `CN(CCc1ccccn1)C(=O)C1Cc2ccccc2CN1C` (stereo unspecified), for which the INHIBITION came out at 31.78%.
On to `CC(C)(C)n1ncc2c1CCCC2NCc1ccc2c(c1)CCO2` (stereo unspecified), for which the INHIBITION was 64.67%.
In the case of `O=S1(=O)CCC(n2nc(COc3ccccc3)nc2-c2cnccn2)C1` (stereo unspecified), the INHIBITION was -5.42%.
On to `CCc1nc(N2CCCN(c3ncccn3)CC2)c2cnn(C)c2n1`, for which the INHIBITION is reported as 29.53%.
Take `CN(C)c1nccc(N(C)C2CCOCC2)n1`: the INHIBITION amounted to 19.59%.
In the case of `Cc1noc(CN(C)c2nc(-c3ccco3)nc3c2CCN(C)CC3)n1` it was 18.14%.
Consider `CC1=N[C@@]2(CC[C@@H]3CN(CC(=O)N(C)C)C[C@@H]32)C(=O)N1CC1CC1`, for which the INHIBITION came to -25.29%.
`Cc1nc(C2CCCN2CC(=O)N2CCc3ccccc32)no1` (stereo unspecified): the INHIBITION is given as 47.93%.
`O=C(CCn1cncn1)Nc1ccc(F)cc1OCC1CC1`: the INHIBITION is 14.47%.
Take `FC(F)(F)C1CCc2nnc(CNCc3ccsc3)n2C1` (stereo unspecified): the INHIBITION is on record as -14.84%.
In the case of `CS(=O)(=O)c1ccc(C(=O)NCCNc2ncccn2)cc1` it was 35.65%.
Under `COCCN(CCOC)c1ncccc1Cl` stands 67.7%; under `CCN(Cc1nc2c(cnn2C)c(=O)[nH]1)c1ccccc1C`, -16.3%; under `CCCc1nnc(NCc2ccc(OC)c(C#N)c2)o1`, 48.21%.
For `Clc1ccccc1C1(c2ccnc(C3CCCC3)n2)CCNCC1`, the INHIBITION is on record as 11.94%.
In the case of `Cn1cc(C(=O)NCc2ccc(N3CCCC3)nc2)ccc1=O`, the INHIBITION is listed as -0.05%.
As for `O=C(c1cccnc1)N1CCOC(c2ccc(-c3cncnc3)cn2)C1` (stereo unspecified), the INHIBITION is recorded as -6.04%.
In the case of `CCOc1cc(CN(C)CC(=O)O)ccc1OC(F)F` it was 78.96%.
On to `c1ccc(CN2CCC(CCNc3ncnc4c3CCNCC4)C2)cc1` (stereo unspecified), for which the INHIBITION is 31.3%.
With `Cc1nn(C(C)C)c(C)c1CN1CCN(C2CCCCC2)C(=O)C1`, the INHIBITION is reported as -22.72%.
Regarding `Cn1cc(CN2CCc3ncnc(N4CCOCC4)c3CC2)cn1`, the INHIBITION is -15.83%.
Turning to `CCc1nc(CN2CCCC(NCc3nc(C)c(C)o3)C2)no1` (stereo unspecified), the INHIBITION was 36.73%.
In the case of `COC(=O)[C@H]1CN(C(=O)NC(C)C)CCN1C(=O)C1CCCCC1` it was 16.67%; in that of `CO[C@H]1CCN(C(=O)c2cc(C)on2)[C@H]1Cc1ccncc1`, -11.88%; in that of `O=C(NCc1nnc2n1CCCC2)N1CCc2sccc2C1`, 53.11%.
As for `NC(=O)c1sc2ccccc2c1C1CCN(S(=O)(=O)N2CCOCC2)C1` (stereo unspecified), the INHIBITION is -18.15%.
Take `CC(C)c1ccc(NS(=O)(=O)C=c2[nH]c(=O)n3cccc3c2=O)cc1`: the INHIBITION came to 9.43%.
On to `CC(C)(C)c1cnc(CN2CCC[C@H]2CO)o1`, for which the INHIBITION is on record as 56.72%.
Under `O=C(C1CCOCC1)N1CCc2ncc(CN3CCCCC3)n2CC1` stands 41.28%; under `COc1ccc(Cl)cc1C(C(=O)O)N(C)Cc1ccon1` (stereo unspecified), -35.07%.
In the case of `O=C1CC(c2ccc3ccccc3n2)c2c(n[nH]c2C2CCC2)N1` (stereo unspecified) it was 46.3%.
Regarding `CC(=O)N1CC2(CCCCN2Cc2ccc(Cl)cc2)Cc2ccccc21` (stereo unspecified), the INHIBITION stood at -31.86%.
`CC(=O)NCc1cc2n(n1)CCN(Cc1ccccc1OC(F)(F)F)C2`: the INHIBITION is given as 27.52%.
Regarding `CC(C)C1CCCN1C(=O)c1ccc(-n2ncc(C#N)c2N)cc1` (stereo unspecified), the INHIBITION is recorded as -36.67%.
Turning to `Cc1nc2ccccc2nc1NCc1cccc(OCC2CCCO2)c1` (stereo unspecified), the INHIBITION is 17.25%.
In the case of `Cc1cnc(NC(=O)NC(CCO)c2cccs2)s1` (stereo unspecified), the INHIBITION was -11.51%.
Turning to `O=C(CC1CC1)N[C@@H]1CN(Cc2ccoc2)C[C@@H]2CCCO[C@@H]21`, the INHIBITION is reported as 35.89%.
Turning to `CC(C)[C@@H]1CN(C(=O)CN(C)Cc2ccccc2)C[C@H]1C(=O)O`, the INHIBITION was 35.46%.
In the case of `Cc1nc(CCNC(=O)NC2CCCc3c2cnn3CCO)cs1` (stereo unspecified), the INHIBITION is reported as -47.76%.
On to `CCN(Cc1cc(F)c(OC)c(Cl)c1)Cc1nc(COC)no1`, for which the INHIBITION is recorded as -20.98%.
Regarding `CNC(=O)NC(=O)Cn1cc(-c2ccccc2)cn1`, the INHIBITION is 54.92%.
As for `Cc1ccc(C)c(OC2CCN(C(=O)c3ccc(C)[nH]c3=O)CC2)c1`, the INHIBITION amounted to 54.85%.
For the compound `O=S(=O)(c1c(Cl)nc2sccn12)N1CCC2(CCNCC2)C1`, the INHIBITION was 27.17%.
For the compound `Cn1ncc2c(NCCOCc3ccccc3)nc(C3CCCC3)nc21`, the INHIBITION was -19.29%.
For the compound `O=C(Nc1ccccn1)NC(CCCO)c1ccccc1` (stereo unspecified), the INHIBITION was -67.62%.
`COc1cccc(CCC2CCCN(C(C)=O)C2)c1` (stereo unspecified): the INHIBITION is 79.21%.
